In ChEMBL document CHEMBL1157539, “Thousands of chemical starting points for antimalarial lead identification” (Nature, 2010):

What was measured:
Format in all cases: functional
[1] = system: Plasmodium falciparum; assay: GSK_TCMDC: Inhibition of Plasmodium falciparum 3D7 in whole red blood cells, using parasite LDH activity as an index of growth. Test compounds present at 2uM
[2] = system: Plasmodium falciparum; assay: GSK_TCMDC: Inhibition of Plasmodium falciparum Dd2 in whole red blood cells, using parasite LDH activity as an index of growth. Test compounds present at 2uM
[3] = system: HepG2; assay: GSK_TCMDC: Percent inhibition of human HepG2 cell line. Test compounds present at 10uM.

| Structure (SMILES) | Inhibition [1] | Inhibition [2] | Inhibition [3] |
| --- | --- | --- | --- |
| CC[C@H]1CN2CC[C@H]1C[C@H]2[C@H](O)c1cc(-c2cccc(F)c2)nc2ccc(OC)cc12.Cl | 99% | 97% | 34% |
| CC[C@H]1CN2CC[C@@H]1C[C@H]2[C@H](O)c1cc(-c2cc(Cl)cc(Cl)c2)nc2ccc(OC)cc12 | 99% | 97% | 0% |
| OC(CNC12CC3CC(CC(C3)C1)C2)c1cccc(C(F)(F)F)c1 (configuration not stated) | 97% | 98% | 16% |
| O=C1Nc2cccc3c2C1(CCCCN1CC=C(c2c[nH]c4ncccc24)CC1)CCC3 (configuration not stated) | 92% | 80% | 11% |
